CCHF vOTU inh-1: CCHFV vOTU protease inhibition. Pep-AMC fluorescence. inhibition, % at 11.5 µM. actives 0.55% (n = 370,000); further: 0% = vehicle wells with enzyme and 100% = no enzyme wells
GDH-TPI inh: counter-screen for M. tuberculosis FBA inhibitors: GDH-TPI coupled enzymes; GDH-TPI coupled enzyme counterscreen, NADH absorbance; AID 588335; actives 1.2% (n = 360,000); inhibition, % at 4.8 µM;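 further: 0% = DMSO wells and 100% = wells lacking the enzyme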
Vc quorum ag: inducers of Vibrio cholerae quorum light production without autoinducers; V. cholerae BH1578 lux reporter, luminescence, 6 h; activation, % at 18.7 µM; actives 0.16% (n = 350,000); AID 588436; in the data active means activation mostly above about 9.7%, no sharp cut-off
Mtb FBA inh: inhibits M. tuberculosis FBA enzyme; P9WQA3; actives 2.3% (n = 360,000); purified M. tuberculosis FBA, fluorescence read-out; AID 588726; inhibition, % at 1 µM; in the data active means inhibition above about 27%;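 further: 0% = vehicle and 100% = reference inhibitor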
Target sequence (P9WQA3 whole entry, looked up): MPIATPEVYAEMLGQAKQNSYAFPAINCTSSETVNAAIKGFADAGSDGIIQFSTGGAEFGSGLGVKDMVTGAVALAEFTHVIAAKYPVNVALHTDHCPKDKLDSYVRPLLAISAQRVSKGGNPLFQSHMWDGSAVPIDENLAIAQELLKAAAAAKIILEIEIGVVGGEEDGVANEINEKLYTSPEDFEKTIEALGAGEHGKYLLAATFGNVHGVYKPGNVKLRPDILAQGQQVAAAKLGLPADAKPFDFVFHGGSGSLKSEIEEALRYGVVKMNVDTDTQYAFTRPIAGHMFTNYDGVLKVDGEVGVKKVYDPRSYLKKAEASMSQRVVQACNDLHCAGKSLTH
CCHF vOTU inh-2: CCHFV vOTU protease inhibition, confirmation; shares compounds with CCHF vOTU inh-1; Recombinant CCHFV vOTU, Pep-AMC fluorescence; inhibition, % at 11.5 µM; actives 17% (n = 1,900); AID 686976
* = called active by the depositor. Sampled rows, rich in hits. Any-hit rate of the full collection: about 3.9%. Unless noted, no stated cut-off is given here; in the data, active means inhibition above about 30%; inactive means the rest.

For COC1=C(Br)C(=O)c2nc(C)ccc2C1=O the results were CCHF vOTU inh-1 115.0*, GDH-TPI inh -6.5, Vc quorum ag -4.8, Mtb FBA inh -2.0 and CCHF vOTU inh-2 82.6*.
`Cc1ccc(NP(=O)(c2ccc(N(C)C)cc2NC(=O)c2cccs2)N2CCOCC2)cc1Cl` (stereo not given) gave CCHF vOTU inh-1 29.6*, GDH-TPI inh 8.5, Vc quorum ag 0.8, Mtb FBA inh 4.4 and CCHF vOTU inh-2 -25.4.
For CCOC(=S)NC(=O)c1sc2ccccc2c1Cl the results were CCHF vOTU inh-1 33.9*, GDH-TPI inh 8.8, Vc quorum ag inactive, Mtb FBA inh -2.3 and CCHF vOTU inh-2 -3.1.
For S=c1[nH]c(-c2ccc(Cl)cc2)cs1 the results were CCHF vOTU inh-1 -4.0, GDH-TPI inh -0.6, Vc quorum ag -0.2 and Mtb FBA inh -1.1.
For CC(C)CCCCCCNC(=S)Nc1ccc(S(=O)(=O)N2CCOCC2)cc1 the results were CCHF vOTU inh-1 31.0*, GDH-TPI inh 8.7, Vc quorum ag -0.1, Mtb FBA inh -0.5 and CCHF vOTU inh-2 10.9.
Screening Cc1nnc(NC(=O)c2cc3ccccc3o2)s1 returned CCHF vOTU inh-1 8.0, GDH-TPI inh 11.3, Vc quorum ag -0.4 and Mtb FBA inh -2.0.
For O=Nc1ccc(Br)cn1 the results were CCHF vOTU inh-1 3.4.
Screening COC(=O)C1=C(c2ccc(OC(F)(F)F)cc2)C[C@@H]2CC[C@H]1N2C(=O)NCCOc1ccccc1 returned CCHF vOTU inh-1 30.5*, GDH-TPI inh 2.6, Vc quorum ag -0.3, Mtb FBA inh 1.4 and CCHF vOTU inh-2 10.0.
`CC(C)CCn1c(SCC#N)nc2c(sc3ccccc32)c1=O` gave CCHF vOTU inh-1 9.7, GDH-TPI inh 6.4, Vc quorum ag 6.7 and Mtb FBA inh 1.0.
`COc1ccc(/C=N/N2C(=O)c3ccccc3C2=O)cc1` gave CCHF vOTU inh-1 12.2, GDH-TPI inh 7.0, Vc quorum ag 0.3 and Mtb FBA inh 3.4.
`C/C=C/COC(=O)c1[nH]c2c(c1C)C(=O)CC(c1ccco1)C2` (stereo not given) gave CCHF vOTU inh-1 30.0*, GDH-TPI inh 6.9, Vc quorum ag inactive, Mtb FBA inh 0.1 and CCHF vOTU inh-2 -16.9.
`COC(=O)CC1OCC=C2CN3CCC45C6=CC(=O)C(=O)C([N+](=O)[O-])=C6NC4C1C2CC35` (stereo not given) gave CCHF vOTU inh-1 63.9*, GDH-TPI inh 16.4, Vc quorum ag 0.3, Mtb FBA inh -0.6 and CCHF vOTU inh-2 23.3.
`c1coc(-c2nc(-c3ccco3)c(-c3ccco3)nc2-c2ccco2)c1` gave CCHF vOTU inh-1 35.4*, GDH-TPI inh 28.3, Vc quorum ag inactive, Mtb FBA inh 31.9* and CCHF vOTU inh-2 -14.5.
For COc1ccc(/C=N/NC(=O)Cn2ccnc2C)cc1OC the results were CCHF vOTU inh-1 4.5, GDH-TPI inh 5.2, Vc quorum ag inactive and Mtb FBA inh -0.3.
O=C(COc1ccc2ccc(=O)oc2c1)NC1CCCC1 was read as CCHF vOTU inh-1 -4.5, GDH-TPI inh 10.7, Vc quorum ag inactive and Mtb FBA inh 18.0.
`O=C(/C=C/c1ccccc1)Nc1cc(NC(=O)/C=C/c2ccccc2)cc(C(=O)O)c1` gave CCHF vOTU inh-1 35.6*, GDH-TPI inh 17.6, Vc quorum ag -0.1, Mtb FBA inh -0.2 and CCHF vOTU inh-2 8.4.
CCc1nc2c(OCCC3CCCCC3)cccn2c1N(C)C(=O)c1ccncc1 was read as CCHF vOTU inh-1 31.5*, GDH-TPI inh -3.1, Vc quorum ag inactive, Mtb FBA inh -0.4 and CCHF vOTU inh-2 -1.2.
For CCOC(=O)c1cc(C#N)c(SCC(N)=O)[nH]c1=O the results were CCHF vOTU inh-1 -20.8, GDH-TPI inh 10.1, Vc quorum ag -3.1 and Mtb FBA inh 22.4.
For CCCCCCCCN1C(=O)[C@@H](CC(=O)NCc2cccc(C(F)(F)F)c2)C[C@@]2(C(=O)OC)C1=C[C@H](C(C)C)O[C@@H]2C1CC1 the results were CCHF vOTU inh-1 29.8* and CCHF vOTU inh-2 30.7*.
CCOc1ccc(NC(=O)CN(C)C(=O)c2ccc(C)o2)cc1OCC was read as CCHF vOTU inh-1 31.7*, GDH-TPI inh -5.7, Vc quorum ag inactive, Mtb FBA inh 1.6 and CCHF vOTU inh-2 -23.3.
Screening O=C(NCc1ccc(N2CCCC2=O)cc1)c1cc(COc2c(F)cccc2F)on1 returned CCHF vOTU inh-1 37.8*, GDH-TPI inh 1.4, Vc quorum ag 0.6, Mtb FBA inh 1.2 and CCHF vOTU inh-2 -17.9.
`C=CCNC(=S)NNC(=O)c1cccn(Cc2ccc(Cl)cc2Cl)c1=O` gave CCHF vOTU inh-1 -8.1, GDH-TPI inh 18.4, Vc quorum ag 1.2 and Mtb FBA inh 3.9.
`CC1(Cc2ccccc2OC(F)(F)F)C(=O)Nc2ccc(-c3ccsc3)cc21` (stereo not given) gave CCHF vOTU inh-1 34.5*, GDH-TPI inh 2.7, Vc quorum ag inactive, Mtb FBA inh -2.1 and CCHF vOTU inh-2 -9.9.
Cc1nc2ccc(NC(=O)N3CCOCC3)cc2s1 was read as CCHF vOTU inh-1 23.7, GDH-TPI inh -4.9, Vc quorum ag inactive and Mtb FBA inh 0.0.
For O=C(c1ccc(C(F)(F)F)cc1)n1ccc(-c2cccs2)n1 the results were CCHF vOTU inh-1 1.8, GDH-TPI inh -4.9, Vc quorum ag 0.6 and Mtb FBA inh 2.5.
Screening Cn1c(=O)c2nncnc2n(C)c1=O returned CCHF vOTU inh-1 14.5, GDH-TPI inh -2.2, Vc quorum ag -0.2 and Mtb FBA inh -2.1.
Cn1c(COc2ccc([N+](=O)[O-])cc2)nnc1SCC(N)=O was read as CCHF vOTU inh-1 -4.3, GDH-TPI inh 4.4, Vc quorum ag inactive and Mtb FBA inh -4.2.
Screening CCN(CC)c1ccc(/C=N/NC(=O)c2cccc(S(=O)(=O)N3CCOCC3)c2)c(O)c1 returned CCHF vOTU inh-1 7.7, GDH-TPI inh 18.3, Vc quorum ag 0.0 and Mtb FBA inh -8.4.
Screening C#CCNC(=O)C[C@@H]1C[C@@]2(C(=O)OC)CC(C)(C)CC=C2N(CCCCCCCC)C1=O returned CCHF vOTU inh-1 31.0* and CCHF vOTU inh-2 8.4.
Screening CCCOc1ccccc1OCC(=O)Nc1cc(Cl)ccc1-n1cncn1 returned CCHF vOTU inh-1 32.2*, GDH-TPI inh 9.0, Vc quorum ag -1.2, Mtb FBA inh 5.4 and CCHF vOTU inh-2 -16.2.
For CCCCC(CC)CNC(=O)c1ncn[nH]1 (stereo not given) the results were CCHF vOTU inh-1 -9.8, GDH-TPI inh 0.0, Vc quorum ag -0.2 and Mtb FBA inh 1.0.
`Cc1ccc2nc(Cc3ccc(N)cc3)[nH]c2c1` gave CCHF vOTU inh-1 8.6, GDH-TPI inh 9.3, Vc quorum ag inactive and Mtb FBA inh 1.0.
Screening COc1ccc(OC)c(NC(=O)Nc2ccc(O)c3ccccc23)c1 returned CCHF vOTU inh-1 72.7*, GDH-TPI inh 3.1, Vc quorum ag -0.5, Mtb FBA inh 5.0 and CCHF vOTU inh-2 -15.4.
O=C(CCCn1cc([N+](=O)[O-])cn1)NCc1ccccc1 was read as CCHF vOTU inh-1 11.0, GDH-TPI inh -0.6, Vc quorum ag inactive and Mtb FBA inh -2.0.

Bioassay records as filed in PubChem.
